Data taken from PubChem BioAssay AID1159580 (chemical genetic matrix, 2015).
About 2,000 (36%) of roughly 5,500 compounds were called active. Inconclusive results (about 18%) are left out. Rule as the data show it: active = normalized growth mostly below about 0.91 (no sharp cut-off); inconclusive = no clear call, values can overlap the other calls; inactive = mostly above about 0.92. This is one part of the list.

Assay: chemical genetic growth profiling, strain panel (AID 1159580);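 also: tested at 20 µM; growth read once vehicle control cultures reached saturation at 30 °C; 1 = growth at the plate median or of vehicle wells; lower values mean less growth of the strain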
Details: S. cerevisiae deletion strains, growth OD

Measured: normalized growth

Clc1ccc(C(c2ccccc2Cl)C(Cl)Cl)cc1 (configuration not stated)
active: locus YLR027C, strain aat2, hits give low values 0.889
inactive: locus YJR066W, strain TOR1, hits give low values 0.894 | locus YJR075W, strain HOC1, hits give low values 1 | locus YKL009W, strain mrt4, hits give low values 0.98 | locus YKL068W, hits give low values 0.995 | locus YKL085W, strain MDH1 (second series), hits give low values 0.989 | locus YKL085W, strain MDH1, hits give low values 0.989 | locus YKL160W, strain elf1, hits give low values 0.923 | locus YKL190W, strain CNB1, hits give low values 1.03 | locus YKR001C, strain vps1, hits give low values 0.968 | locus YKR026C, strain gcn3, hits give low values 0.979 | locus YKR091W, strain srl3, hits give low values 0.976 | locus YLL001W, strain dnm1, hits give low values 0.91 | locus YLL026W, hits give low values 0.962 | locus YLL041C, strain sdh2, hits give low values 0.972 | locus YLR039C, strain RIC1, hits give low values 0.978 | locus YLR058C, strain SHM2, hits give low values 0.994 | locus YLR102C, strain apc9, hits give low values 0.993 | locus YLR113W, strain HOG1, hits give low values 0.93 | locus YLR221C, strain rsa3, hits give low values 0.927 | locus YLR258W, strain gsy2, hits give low values 0.984 | locus YLR262C, strain YPT6 (second series), hits give low values 0.881 | locus YLR262C, strain YPT6, hits give low values 0.955 | locus YLR268W, strain sec22, hits give low values 0.988 | locus YLR320W, strain mms22, hits give low values 0.929 | locus YLR330W, strain CHS5, hits give low values 1 | locus YLR342W, strain FKS1 (second series), hits give low values 1 | locus YLR342W, strain FKS1, hits give low values 0.999 | locus YLR357W, strain rsc2, hits give low values 1.04 | locus YLR370C, strain arc18, hits give low values 0.968 | locus YLR371W, strain rom2, hits give low values 0.985 | locus YLR384C, strain iki3, hits give low values 0.97 | locus YLR418C, strain cdc73, hits give low values 0.91 | locus YML016C, strain PPZ1, hits give low values 0.992 | locus YML032C, strain rad52, hits give low values 0.979 | locus YML120C, strain ndi1, hits give low values 0.932 | locus YML124C, strain tub3, hits give low values 0.988 | locus YMR058W, strain fet3, hits give low values 0.952 | locus YMR078C, strain ctf18, hits give low values 0.984 | locus YMR125W, strain sto1, hits give low values 0.991 | locus YMR129W, hits give low values 0.972 | locus YMR205C, strain PFK2, hits give low values 0.918 | locus YMR223W, strain ubp8, hits give low values 0.978 | locus YMR231W, strain pep5, hits give low values 0.97 | locus YMR263W, strain SAP30, hits give low values 0.975 | locus YMR307W, strain GAS1, hits give low values 0.986 | locus YNL067W, strain RPL9B, hits give low values 0.993
